In the library only some 0.52% were active in any assay of this set; here they are far more common.
Sa growth 42C: inhibitors of Staphylococcus aureus growth at 42 °C. AID 720641. S. aureus RN4220 growth, OD600, 20 h; hits give low values. relative growth, % (concentration not given with the values). hit rate 0.53% among 170,000;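 active = relative growth at most 50% at the other temperature and 20+ points below 30 °C, or under 10% at both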
S aureus helic: blocks Staphylococcus aureus DNA helicase | purified S. aureus helicase, fluorescence unwinding assay | inhibition, % (test concentration not listed) | hit rate 0.05% among 120,000 | AID 485395; in the data active = inhibition above about 25%, passing the limit was not always enough;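 note: 0% = mean of negative control wells and 100% = mean of positive control wells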
Starred values were filed as active, the others as inactive; nt = no result given.

SMILES	Sa growth 42C	S aureus helic
Fc1ccc(CNc2ccc(N3CCCC3)cc2)cc1	113	-2
CCc1ccc(C(=O)Nc2ccc(S(N)(=O)=O)cc2)cc1	94	nt
O=C(OCc1cc(=O)n2cc(Br)ccc2n1)c1cc(-c2ccco2)nc2ccccc12	67	-4
O=c1cc(-c2ccccc2)[nH]n1-c1nc2ccccc2[nH]1	7.5*	17
O=S(=O)(c1cccs1)c1cccs1	94	nt
O=C(O)/C=C/C(=O)c1ccccc1	124	5
CCC[C@@H]1C[C@@H](C(=O)N[C@@H](C2O[C@H](SC)[C@H](O)[C@@H](O)[C@H]2O)[C@H](C)Cl)N(C)C1 (stereo partly drawn)	-1.1*	nt
CC(=O)OCC1=C(C(=O)O)N2C(=O)[C@@H](NC(=O)Cc3cccs3)[C@H]2SC1	-0.7*	nt
CSCc1nnc(NC(=O)c2ccc(S(=O)(=O)N(CC(C)C)CC(C)C)cc2)o1	-0.4*	4
CCCCCCNC(=O)n1cc(F)c(=O)[nH]c1=O	1.1*	nt
C=CCN1C(=O)C(=O)/C(=C(\O)c2ccccc2)C1c1ccccc1Cl (stereo not drawn)	115	20
COc1ccccc1NC(=O)C1Sc2nnc(-c3ccccc3)n2NC12CCCCC2 (stereo not drawn)	89	-14
O=C(CCc1nc2cccnc2n1Cc1cccs1)NCc1ccc2c(c1)OCO2	101	-37
O=C1c2oc3ccccc3c(=O)c2C(c2ccccc2)N1c1nccs1 (stereo not drawn)	105	7
Cc1cc(C(=O)CCC(=O)N2CCN(c3ncccn3)CC2)c(C)s1	111	-12
Cc1ccc(S(=O)(=O)NCc2ccc(/C=C(/C#N)C(=O)NC3CCCCC3)o2)cc1	98	7
O=c1oc2ccccc2c(O)c1Cc1cc(Cl)c2cccnc2c1O	128	-15
O=Cc1c(O)c2ccccc2c2ccccc12	9.1*	-2
CC(C)N(Cc1ccccc1)S(=O)(=O)c1ccc(C(=O)Nc2nnc(-c3cccs3)o2)cc1	7.3*	-7
O=C(O)CNC(=O)c1cn(-c2ccccc2)nc1-c1ccc(Cl)s1	nt	-13
NCc1cn(-c2ccccc2)nc1-c1ccccc1	86	2
CCc1ccc(S(=O)(=O)/N=C2/C=C(Nc3ccccc3)C(=O)c3ccccc32)cc1	83	9
CC(C)CNC(=O)c1cc2ccccc2oc1=O	99	-14
CCn1nc(C(=O)O)c(=O)c2cc3c(cc21)OCO3	0.5*	nt
COc1cccc(Cn2nnc3c(=O)[nH]c(C4CCN(C(=O)c5ccccc5Cl)CC4)nc32)c1	0.4*	nt
SMILES	Sa growth 42C	S aureus helic
CCCCOc1ccc(C(=O)OCC2CCCN3CCCCC23)cc1OC (stereo not drawn)	43*	13
Cc1cc(C)[nH]c(=S)n1	77	-4
CCSc1ccc(SC#N)s1	-0.4*	14
CCOC(=O)C1=C(C)NC(C)=C(C(=O)OCC)C1C(=O)OCC(=O)c1cc(C)n(Cc2cccs2)c1C	106	-8
COc1ccc(NC(=O)CCn2c(=O)sc3ccccc32)cc1	nt	5
COc1ccc(-c2cc(C(=O)O)c3c(C)[nH]nc3n2)cc1	115	11
Cc1ccccc1Nc1cc(C)c(C#N)c2nc3ccccc3n12	1.2*	10
N#Cc1ccc(CSc2nc3ccc(Cl)cc3[nH]2)cc1	65	6
CCC(=O)Nc1nnc(-c2ccc3c(c2)CCCC3)o1	-0.4*	-4
O=C(CCc1ccccc1)Nc1nnc(-c2ccccc2)o1	nt	-15
c1ccc(Nc2nc3nonc3nc2Nc2ccccc2)cc1	-1.6*	-8
CS(=O)(=O)c1ccc([C@@H](O)[C@@H](COC(=O)CN)NC(=O)C(Cl)Cl)cc1	52	nt
COC(=O)c1ccc(CSc2n[nH]c(=O)[nH]c2=O)cc1	111	-5
CCOC(=O)c1c(-c2c(Cl)cccc2Cl)noc1N	104	nt
C/C(=N\NC(N)N)C1CCCCCCCCCCC1	-0.4*	0
COc1ccc(NC(=O)CCCn2sc3ccccc3c2=O)cc1	91	18
Nc1nnc(SCc2nc3scc(-c4ccc(Cl)cc4)c3c(=O)[nH]2)s1	72	-9
O=C(Oc1c(C(=O)c2ccccc2)sc2ccccc12)c1ccco1	1.7*	6
COc1cc2c3nc4n(c(=O)c3n(C)c2cc1OC)CCS4	98	49*
CCn1cc(C(=O)NN)c(=O)c2cc(F)c(N3CCCC3)cc21	74	-3
CCC(c1nnc(SCC(=O)NCC(C)C)o1)N(C)C (stereo not drawn)	98	-6
CCn1cc(C(=O)O)c(=O)c2cc(F)c(N3CCNCC3)cc21	-0.1*	nt
Cc1cc(Nc2cc(F)ccc2C)nc(-n2nc(C)cc2C)n1	3.1*	nt
O=C1Nc2cc(C(=O)N3CC=C(c4ccccc4)CC3)ccc2Sc2ccccc21	125	-18
C=CCN(CC=C)S(=O)(=O)c1ccc(C(=O)Nc2nnc(-c3ccc(OC)cc3)o2)cc1	89	18
SMILES	Sa growth 42C	S aureus helic
CCCCS(=O)c1sc2nc(C)cc(C)c2c1N (stereo not drawn)	81	4
CC1c2ccsc2CCN1C(=S)NC(=O)c1cccs1 (stereo not drawn)	-0.4*	nt
CN(C)S(=O)(=O)c1ccc(=O)n(CC(=O)NCC2COc3ccccc3O2)c1 (stereo not drawn)	99	-11
CN1CCC(NC(=O)c2cccs2)CC1	109	1
CCn1cc(C(=O)O)c(=O)c2cc3c(cc21)OCO3	98	nt
Cc1ccc(NC(=O)Cc2nc(COC(=O)C3CC(=O)N(Cc4ccco4)C3)cs2)cc1 (stereo not drawn)	84	14
